CBX7 inh: CBX7 chromodomain binding inhibitors, primary screen, biochemical, AlphaScreen | Chromobox protein homolog 7 (Homo sapiens), O95931 | AlphaScreen His6-CBX7 / biotin-H3K27me3 peptide binding; stronger effect = lower value | normalised signal (fraction of DMSO) (concentration not given with the values) | 1.1% of 66,000 active; in the data active = normalised signal below about 0.5
Target sequence (O95931 whole entry, looked up): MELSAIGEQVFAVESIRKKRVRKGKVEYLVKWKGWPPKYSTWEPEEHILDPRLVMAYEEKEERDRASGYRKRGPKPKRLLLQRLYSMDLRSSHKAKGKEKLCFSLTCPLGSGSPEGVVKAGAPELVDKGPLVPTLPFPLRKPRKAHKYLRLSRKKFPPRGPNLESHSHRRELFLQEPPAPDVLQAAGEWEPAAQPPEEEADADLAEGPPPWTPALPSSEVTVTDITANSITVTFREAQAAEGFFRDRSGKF
An asterisk follows results filed as active; ! = not confirmed by another sample. Many of the other results were omitted from the sample, so hits are more common in it than they were.

SMILES	CBX7 inh
O=C(CSc1nccn1-c1ccc(Cl)cc1)Nc1cccc(C(F)(F)F)c1	0.45*
Cc1cc(N2CCC(C)CC2)nc2ccc(NC(=O)CCC(=O)NC(C)C)cc12	1
CCOC(=O)c1cnc2ccc(Br)cc2c1Nc1ccc2c(c1)OCCO2	0.84
Cc1ccccc1NC(=O)c1cnc(Nc2nc3ccccc3o2)nc1C	0.17*
CCC1CCCCN1CCCNC(=O)C(NC(=O)C1CCC(C)CC1)C(C)C (stereo unspecified)	1.1
CN(c1ccccc1)S(=O)(=O)c1ccc(C(=O)Nc2nc(-c3ccc(Cl)cc3)cs2)cc1	0.89
COc1ccc(C)cc1NC(=O)C1(S(=O)(=O)c2ccc(C)cc2)CC1	0.97
Cc1ccc(Cn2cc(CCC(=O)NCc3cccnc3)c3ccccc32)cc1	0.26*
Cc1ccn2c(Nc3ccccc3)c(-c3ccccn3)nc2c1	0.06*
N#CCCN(CCC#N)S(=O)(=O)c1ccc(C(=O)Nc2nnc(C3CC3)o2)cc1	0.0021*
O=S(=O)(c1ccc(Cl)cc1)N(CCCN1CCOCC1)Cc1cccs1	0.49*
COc1ccc(OC)c(N2C(=O)C3C4C=CC(C4=C(C)C)C3C2=O)c1 (stereo unspecified)	0.98
COc1cc(S(=O)(=O)NCCc2c(C)[nH]c3ccc(F)cc23)c(C)cc1C	0.91
COc1ccc(Cl)cc1Nc1nc(-c2c(C)nc3sccn23)cs1	0.97
CCOc1ccc(N2CCc3c2nc2ccc(Br)cc2c3N)cc1	0.21*
CCOc1ccc(-c2cnc3ccccc3n2)cc1	1.2
CCN(C(=O)CCc1nc(-c2ccc(C)cc2)no1)c1cc(Cl)ccc1OC	1.1
Cc1ccc(Nc2nnc(C(C)(C)C)c(=O)[nH]2)cc1	1.3
CC1CC(C)CN(S(=O)(=O)c2ccc(C(=O)Nc3nnc(-c4ccc(Cl)s4)o3)cc2)C1 (stereo unspecified)	0.4*
CC(=O)Nc1ccc(N2C(=O)CC(NCCN3CCOCC3)C2=O)cc1 (stereo unspecified)	0.94
COc1ccc(-c2csc(Nc3ccccc3OC)n2)cc1F	1
COc1cc(OC)cc(-c2nnc(NC(=O)c3ccc(S(=O)(=O)N4CCOCC4)cc3)o2)c1	0.85
O=C1C2=C(Nc3ccccc3SC2c2cccs2)c2ccccc21 (stereo unspecified)	0.4*
O=C(c1ccc2c(c1)N(Cc1ccccc1)CCS2)N1CCN(Cc2ccccc2)CC1	0.37*
CCOC(=O)c1cccc(NC(=O)CC2C(=O)N(Cc3ccccc3)C(C)c3nc4ccccc4n32)c1 (stereo unspecified)	0.99
SMILES	CBX7 inh
COc1ccc(-n2c(-c3ccc(C)cc3)cc3c2CC(C)(C)CC3=O)cc1	0.95
Cc1cc(N2CCC(C)CC2)nc2ccc(NC(=O)CCC(=O)N3CCCCCC3)cc12	0.83
Cc1ccccc1Nc1c(-c2ccc(Cl)cc2)nc2cccc(C)n12	0.94
NC(=O)c1c(NC(=O)CN2CCCCC2)sc2c1CCCC2	0.96
COc1ccc(-c2csc(Nc3ccc4c(c3)OCO4)n2)cc1F	0.48*!
Cc1[nH]c2ccc(OCc3ccccc3)cc2c1CCNC(=O)COc1ccc(F)cc1F	0.53
c1cnc(Nc2nc(-c3ccncc3)cs2)nc1	1.1
COc1cccc(NC(=O)C(=O)NCCCn2ccnc2)c1	0.87
COc1cc(OC)c(NC(=O)c2cc3c(-c4ccccc4F)nn(C)c3s2)cc1Cl	0.95
CCc1nnc(NC(=O)c2ncn[nH]2)s1	0.38*
CCCNC(=O)C1CCCN(c2nc3ccc(OCC)cc3s2)C1 (stereo unspecified)	0.96
N#Cc1nc(COc2ccccc2)oc1NCc1ccc(F)cc1	0.88
CCCCNC(=O)CN1C(=O)COc2ccc(S(=O)(=O)N3CCC(C)CC3)cc21	1.1
CCOc1cc2[nH]c(=O)n(CCCC(=O)NCCc3ccccc3)c(=O)c2cc1OCC	0.96
Cc1ccc(Cn2c(=O)c3cccnc3n(CC(=O)Nc3cccc(Cl)c3)c2=O)cc1	1.1
CCc1cccc(NC(=O)C2CCN(S(=O)(=O)c3ccc4c(c3)CCC(=O)N4)CC2)c1	0.98
O=C(NC1CCN(Cc2ccccc2)CC1)c1ccc2c(c1)NC(=O)C1CCCN21 (stereo unspecified)	1.1
N#Cc1ccccc1Cn1c(-c2cncs2)nc2ccccc21	1
O=C1Nc2cc(Cl)ccc2Oc2cc([N+](=O)[O-])cc(Oc3ccccc3)c21	0.64
Cc1ncc(CO)c2cc(-c3nnc(Nc4ccccc4Cl)s3)c(=O)oc12	1.2
COc1ccc(CN2C(=O)c3cccnc3C2Nc2cc(Cl)c(OC)cc2OC)cc1 (stereo unspecified)	0.073*
COc1cccc(CN2C(=O)c3ccccc3C2C(=O)NC2CCCC(C)C2C)c1 (stereo unspecified)	0.98
CCOC(=O)C1CCCN(c2c(N3CCC(C)CC3)c(=O)c2=O)C1 (stereo unspecified)	1
O=C(CCc1cn(Cc2ccccc2)c2ccccc12)NCc1ccccc1Cl	0.49*
O=C(Nc1ncc(Cc2ccc(Cl)cc2)s1)C(c1ccccc1)c1ccccc1	0.88
SMILES	CBX7 inh
O=C(NCCO)c1ccc(-c2nnc(Nc3ccccc3)c3ccccc23)cc1	1
COc1cccc(-c2nnc(NC(=O)c3ccc(S(=O)(=O)N4CCCC4)cc3)o2)c1	0.89
Cc1ccc(-n2ncc3c(NCCO)ncnc32)c(C)c1	0.95
Cc1ccc(C)c2[nH]c(=O)c(CCNC(=O)Cc3ccc(F)cc3)cc12	1
Cc1ccc(-c2nnc(Nc3ccc4c(c3)ncn4C)c3ccccc23)cc1	0.58
Cc1nnc(NC(=O)c2ccc(S(=O)(=O)N(C)c3ccccc3)cc2)o1	0.78
CCn1cnc2cc(NCc3ccc(Br)cc3)ccc21	0.96
O=c1cc(-c2ccccc2)nc(Nc2nc3ccccc3o2)[nH]1	1.5
COc1ccc(NC2c3ncccc3C(=O)N2Cc2ccc(F)cc2)cc1 (stereo unspecified)	0.64
COc1cccc(OCC(O)CN2CCOCC2)c1 (stereo unspecified)	1.1
Cc1ccc(NC(=O)[C@H](Cc2ccccc2)N2Cc3ccccc3C2=O)cc1F	0.68
Cc1ccc(CNc2ccc3[nH]c(=O)[nH]c3c2)cc1	0.9
Cc1c(C(=O)NCCCN2CCCC2=O)oc2ccc(S(=O)(=O)N3CCCCC3)cc12	1.1
CCN(C(=O)c1cn(CC(C)C)c(=O)c2cc(OC)c(OC)cc12)c1ccccc1C	0.92
CC(NC(=O)c1ccc(F)cc1)C(c1cccs1)N1CCN(c2ccccc2F)CC1 (stereo unspecified)	1
Cc1cccc(CCNC(=O)CCN2N=C(c3ccccc3)CCC2=O)c1	0.98
Cc1oc(-c2cccc(Br)c2)nc1CN1CCC(C(=O)NC2CCCC2)CC1	1
C=CCNC(=O)Cc1c(C)n(C(=O)c2ccc(Cl)cc2)c2ccc(OC)cc12	1
CCc1cccc(C)c1NC(=O)C1CCN(C(=O)c2cnn(-c3ccccc3)c2-n2cccc2)CC1	1.3
Cc1ccc(NC2c3ccccc3C(=O)N2Cc2ccccc2)cc1 (stereo unspecified)	0.89
COc1ccc(-c2nc(Cn3c(SCc4cccc(F)c4)nc4ccncc43)c(C)o2)cc1	0.89
COc1ccc(-c2n[nH]c(C)c2-c2ccc(F)cc2)c(O)c1	0.74
Cc1cccc(NC(=O)C2CCN(S(=O)(=O)c3c(C)noc3/C=C/c3cccs3)CC2)n1	1
O=C(Nc1nc(-c2ccc(Cl)cc2)cs1)c1ccc2c(c1)OCO2	1.1
COc1ccccc1NC(CNS(=O)(=O)c1ccccc1)c1ccccc1 (stereo unspecified)	0.47*
COc1ccc2c(c1)c(CC(=O)Nc1ccccn1)c(C)n2C(=O)c1ccc(Cl)cc1	0.41*
COc1ccc(-n2c3c(cc(C(=O)Nc4ccc(OC)cc4OC)c2=O)C(=O)CC(C)(C)C3)cc1	1.1
CCOc1cc(-c2nc(-c3ccccc3)c(-c3ccc(Br)cc3)[nH]2)ccc1O	0.62
Cc1cccc(C)c1Nc1c(-c2ccccn2)nc2ncccn12	0.011*
Fc1ccccc1-c1nc(N2CCCc3ccccc32)c2ccccc2n1	1.4

Bioassay records as filed in PubChem BioAssay.
